Measured potencies and affinities stand elsewhere. Values without a mark were called inactive.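 How the source made its calls: active means cell killing, meaning signal decrease, with fitted half-maximal dose at or below ten times the top valid tested dose; inconclusive means poor fit, or flat curve with 30 to 70% signal loss; inactive means the rest.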
test: ATP-based viability loss in HeLa cells – cell-based, CellTiter-Glo luminescence, cherry-pick samples, cytotoxicity control for MITF activator project, dose response (AID 540259); conditions: 24 h; series mostly up to 35 µM; activity change, negative = cytotoxicity: at the top concentration;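 further: 0% = DMSO neutral control and -100% = mitoxantrone positive control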

| SMILES | activity change, negative = cytotoxicity |
| --- | --- |
| Oc1[nH]c2ccccc2c1C=Nc1ccccc1 | -4.29% |
| COc1ccccc1C(=O)NCCC(=O)NC1CCC(C)CC1 (configuration not stated) | 9.79% |
| COc1ccc(/C=C2\OC(=O)c3c(OC)cccc32)cc1OC | 11.9% |
| C=CCNc1nc(-c2ccc(Cl)cc2)cs1 | -14.9% |
| O=C(N/N=C/c1ccc(OC(=O)c2ccccc2Cl)cc1)c1ccccn1 | -9.83% |
| CCC(=O)N1CCc2nc(-c3ccccc3)sc2C1 | 0.697% |
| O=c1c(-c2ccc(O)cc2)coc2cc(O)cc(O)c12 | 3.81% |
| Cn1c2ccccc2c(=O)c2cc(C#Cc3ccccn3)ccc21 | 18.8% [at 11 µM] |
| COc1ccc(C(=O)Nc2cc3c4c(c2)CC(=O)N4CCC3)c(OC)c1 | 11.5% |
| NC(=O)c1cnn(-c2cc(Oc3ccccc3)ncn2)c1N | 5.25% |
| N/C(=N\OC(=O)C1CCCCC1)c1cccc(Br)c1 | 17.7% |
| Cc1ccc(/C=N/Nc2ccc(Cl)nn2)cc1 | 3.79% |
| CCN(CC)c1ccc(-c2nc3cnccc3n2C)cc1 | -9.89% |
| [O-]/[N+](=C\C=C\c1ccccc1)c1ccccc1 | -0.305% |
| CC(=O)c1ccc(Nc2ccc(-c3ccccc3C)nn2)cc1 | 12.9% [at 11 µM] |
| CN(C)S(=O)(=O)c1cccc(-c2nnc(-c3ccccc3)o2)c1 | 1.72% |
| CC(C)(C)c1ccc(C(=O)NCc2ccccc2)cc1 | -4.79% |
| CCCCc1ccc(Nc2ncnc3nc[nH]c23)cc1 | 12.9% |
| C=CCN=C1S/C(=C\c2ccc(N(C)C)cc2)C(=O)N1CC=C | -1.96% |

| SMILES | activity change, negative = cytotoxicity |
| --- | --- |
| O=C(N/N=C/c1ccccn1)c1c[nH]c2ccccc12 | 3.24% |
| CC(C)c1ccc(NC(=O)Cn2ncc3ccccc32)cc1 | 5.78% |
| CC(=O)Nc1nnc(COc2ccc(Cl)cc2)s1 | 5.53% |
| Cc1ccc(CONC(=O)c2ccc(C)cc2)cc1 | 22% |
| CSc1ccccc1OCc1cc(C(=O)N[C@H]2CCCCNC2=O)no1 | 11.5% |
| O=S(=O)(c1cccs1)N1CCCc2cccc(O)c21 | -14.1% |
| COc1ccc2cc(-c3csc(-c4cccnc4)n3)ccc2c1 | -5.03% |
| COc1cccc(/C=N/Nc2c(Cl)cncc2Cl)c1O | -9.53% |
| O=C(Cc1ccc(O)cc1)NC1CCCCCC1 | 1.55% |
| O=C(Cc1ccccc1)Nc1ccc2c(c1)OC1(CCCC1)O2 | 10.1% |
| O=C(c1cc(COc2ccc(F)cc2Cl)on1)N1CCCCCC1 | -8.23% |
| CCCc1ccc(C(=O)NNc2ccccc2F)cc1 | 5% |
| COc1ccccc1/C=C/C=N/n1c(-c2ccccn2)n[nH]c1=S | 2.88% |
| COc1ccccc1NC(=O)Nc1nc2ccc(S(N)(=O)=O)cc2s1 | 12.1% |
| N#C/C(=N\Nc1ccccc1F)C(=N)N1CCCCC1 | -9.97% |
| Cc1nc2c3cnn(-c4ccc(C)c(C)c4)c3ncn2n1 | -8.14% |
| C/C(=C\c1ccc(N)cc1)c1nc2ccccc2[nH]1 | 20.2% |
| COc1cc(SC)ccc1C(=O)NCC1CCCCC1 | -6.12% |
